Screening results (PubChem)
DAX1 inh-1: DAX1 (NR0B1) inhibitors, primary screen, cell-based, HEK293, Gal4-DAX1, luciferase luminescence; Nuclear receptor subfamily 0 group B member 1 (Homo sapiens), P51843; HEK293 Gal4-DAX1 luciferase reporter; inhibition, % at 6.75 µM; 340,000 tested, 0.99% active;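 active means inhibition above the mean over all tested compounds plus 3 SD, cut at about 4.2% in these data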;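 further: 0% = DAX1-transfected cells with DMSO and 100% = empty-vector control cells with DMSO; inhibition shows as a rise in luminescence from relieved DAX1 repression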
Target sequence (P51843 207-470 limits assumed): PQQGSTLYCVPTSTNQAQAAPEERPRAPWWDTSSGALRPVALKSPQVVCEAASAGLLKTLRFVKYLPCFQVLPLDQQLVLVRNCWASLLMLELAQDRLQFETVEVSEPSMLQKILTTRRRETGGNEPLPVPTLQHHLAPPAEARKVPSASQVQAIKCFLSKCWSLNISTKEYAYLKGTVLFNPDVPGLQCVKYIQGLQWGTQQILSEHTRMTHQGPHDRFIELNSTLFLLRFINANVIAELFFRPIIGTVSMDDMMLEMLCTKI
hcDAF12 agonist: H. contortus DAF-12 nuclear receptor activators, primary screen, cell-based, luminescence, HEK293, lit1-tk-luc reporter; HEK293 hcDAF-12 lit1-tk-luc reporter; 0% DMSO, 100% Δ7-dafachronic acid; activation, % at 6.8 µM; 370,000 tested, 1.4% active;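 active means activation above the mean of all tested compounds plus 3 SD, cut at about 5.5% in these data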;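 further: 100% = response to 3 µM Δ7-dafachronic acid high control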
hgDAF12 agonist: H. glycines DAF-12 receptor agonists, primary screen, cell-based, luminescence, HEK293, GAL4 fusion, UAS-luciferase; AID 687014, 2013; Nuclear hormone receptor DAF-12 (Heterodera glycines), GAL4 fusion; HEK293 GAL4-hgDAF12 UAS-luciferase reporter, agonist luminescence; normalized to butyrate control; 370,000 tested, 1.8% active; activation, % at 6.8 µM;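 active means activation above a cutoff set at the mean of all screened compounds plus 3 SD, cut at about 10% in these data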;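 further: 0% = DMSO wells and 100% = sodium butyrate wells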
DAX1 inh-2: DAX1 (NR0B1) inhibitors on StAR promoter, primary screen, cell-based, luminescence, SF-1 (NR5A1), full-length DAX-1; 370,000 tested, 1.1% active; inhibition, % at 6.8 µM; HEK293T StAR-luciferase reporter, SF-1/DAX-1 repression relief; AID 652010, 2013;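 active means inhibition above the mean over all tested compounds plus 3 SD, cut at about 3.6% in these data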;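 further: 0% = DAX-1 cells with DMSO and 100% = cells lacking DAX-1 with DMSO; higher inhibition means more luminescence from relief of DAX-1 repression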
ssDAF-12 act: S. stercoralis DAF-12 nuclear receptor activators, primary screen, cell-based, luminescence, HEK293, GRIP1 co-expression, lit1-tk-luc; HEK293 ssDAF-12/GRIP1 lit1-tk-luc reporter; % of 3 µM dafachronic acid response; activation, % at 6.8 µM; 370,000 tested, 1% active;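 active means activation above the mean over all tested compounds plus 3 SD, cut at about 0.9% in these data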;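 further: 0% = DMSO-only wells and 100% = 3 µM delta7-dafachronic acid wells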
Wee1 degr inh: Wee1 degradation inhibitors, primary screen, cell-based, HeLa, Wee1K328M-luciferase, luminescence. Wee1-like protein kinase (Homo sapiens), P30291. HeLa Luc-Wee1K328M stability; 100% = proteasome inhibitor MG132 effect. reporter increase, % at 5 µM. 220,000 tested, 1.2% active;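 active means activation above the mean of all tested compounds plus 3 SD, set per screening run, cut at about 8.8% in these data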;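 further: cells exposed to compound for 20 h before luminescence read; 0% = DMSO alone and 100% = MG132 at 30 µM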
LXRb hcDAF ctr: LXR agonists, Gal4 luciferase reporter, confirmation, counter-screen for hcDAF-12 agonist project, cell-based, luminescence, HEK293, H. contortus campaign | shares compounds with hcDAF12 agonist | HEK293 Gal4-LXR tk-luc reporter, 24 h; normalized: DMSO 0%, positive control 100% | activation, % at 6.8 µM | 3,400 tested, under 10 active;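 active means mean percent activation of the reporter above a cutoff set as the average over tested compounds plus their standard deviation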
hcDAF12 conf: H. contortus DAF-12 receptor agonists, confirmation, cell-based, luminescence, HEK293, lit1-tk-luc, triplicate; shares compounds with hcDAF12 agonist; HEK293 hcDAF-12 lit1-tk-luc reporter; % of Δ7-dafachronic acid response; activation, % at 6.8 µM; 3,400 tested, 61% active; AID 743032, 2013;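 active means mean activation across triplicate tests above the threshold derived from the earlier primary screen, cut at about 5.5% in these data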;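 further: 0% = DMSO only wells and 100% = 3 µM Δ7-dafachronic acid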
* = called active by the depositor; / = no result given. Only some compounds are listed: those with a hit (about 4.6% of all), similar ones and a draw of the others.

SMILES | DAX1 inh-1 | hcDAF12 agonist | hgDAF12 agonist | DAX1 inh-2 | ssDAF-12 act | Wee1 degr inh | LXRb hcDAF ctr | hcDAF12 conf
Cn1c(Cl)c(C(=O)Nc2ccc(Cl)cc2)c2ccccc21 | 3 | 6.8* | 8 | 0 | 1 | 6 | 0 | 5.9*
O=C(N/N=C/c1c[nH]c2ccc(Br)cc12)C1CC1 | 0 | -1 | 0 | 0 | -1 | -1 | / | /
Clc1ccc(-c2cnc3cccnn23)cc1 | / | 3 | 8 | 1 | 0 | / | / | /
CC(=O)Nc1ccc(-c2cc(NC(C)=O)n(-c3ccccc3)n2)cc1 | 0 | -1 | 2 | -1 | -1 | -2 | / | /
Cc1nn(CC(=O)NCc2cc3ccccc3[nH]2)c(C)c1[N+](=O)[O-] | 2 | 9.4* | 2 | 0 | 0 | 0 | 0 | 3
CCOc1ccccc1NC(=S)N(CCOC)C1CCN(C(C)=O)CC1 | 1 | 0 | 0 | 0 | -1 | -2 | / | /
CCOC(=O)C1=NN(c2ccccc2)C2=NC(C)=C(C(=O)OC)C(c3ccc(C)cc3)N12 (centres undefined) | 2 | 8.3* | 0 | 0 | -1 | 1 | 0 | -2
O=C(NC(=S)Nc1cccc2cccnc12)c1ccccc1 | 1 | 0 | 2 | 0 | -1 | 0 | / | /
C=CCOn1c(=O)c(-c2cc3ccccc3o2)[n+]([O-])c2ccccc21 | 2 | 11* | 12* | 2 | 1.8* | 6 | 0 | 5
O=C(c1cc2ccccc2oc1=O)N1CCOCC1 | 3 | 6.7* | 11* | 3 | 0 | 4 | 1 | 5.6*
COC(=O)[C@]12C[C@H](CC(=O)N3CCN(C(=O)c4ccco4)CC3)C(=O)N(CCc3ccc(OC)c(OC)c3)C1=C[C@H](C(C)C)O[C@@H]2C1CC1 | / | -2 | 0 | -1 | -1 | / | / | /
C/C(Nc1ccc(Cl)cc1)=C1/CCOC1=O | 1 | 1 | 1 | 0 | -1 | / | / | /
COc1cccc2cc(C(=O)NCCc3ccccc3)oc12 | 0 | 4 | 4 | 2 | 0 | / | / | /
O=C(NNc1nc2ccccc2s1)c1ccc(F)cc1 | 0 | 9.6* | 3 | 0 | 2.1* | 1 | 0 | 1
Cc1ccc(C(=O)Nc2ncc(Cc3ccccc3)s2)o1 | -1 | 12* | 7 | 3.8* | 0 | 3 | 2 | 8.4*
O=C(NC(=S)Nc1cccc2cccnc12)c1cccs1 | -1 | 6.6* | 0 | -1 | -1 | 0 | 0 | 4
O=C(Nc1nc2ccccc2s1)c1cnccn1 | 1 | 7.5* | 13* | 4.0* | 1 | 8 | 1 | 6.6*
COc1ccc(NC(=O)C2(C)CCN2CCOc2ccc(C)cc2)cc1OC (centres undefined) | / | 2 | -4 | 0 | -1 | / | / | /
O=C(O)c1cc(Cl)c2ccccc2c1O | 0 | 6.9* | 6 | 0 | 0 | -1 | 0 | 3
O=C(CCCOc1ccc(Cl)cc1Cl)N1CCCc2ccccc21 | -1 | 0 | -2 | 0 | -1 | -1 | / | /
CC(=O)Nc1sc(N/N=C\c2cccc(Cl)c2)nc1-c1cccs1 | 1 | 8.4* | 5 | 1 | -1 | -1 | 0 | 7.8*
CC1(C(=O)NS(=O)(=O)c2cccc(Cl)c2)CCN1C(=O)C1(c2ccc(Cl)cc2)CCC1 (centres undefined) | / | 0 | 0 | -1 | -2 | / | / | /
COc1ccc(-n2c(SCC(=O)NCC3CCCO3)nc3c([nH]c4ccccc43)c2=O)cc1OC (centres undefined) | 0 | 8.1* | 10* | -1 | 0 | / | 0 | 5
CCCOc1ccc(C(=O)NC(=S)Nc2nc3ccccc3s2)cc1 | 1 | 6.9* | 2 | 1 | 0 | -2 | 0 | 7.6*
COC(=O)[C@]1(C)CN(C(=O)OC(C)(C)C)C2=C1C(=O)C[C@@](C)(C(=O)OC(C)(C)C)C2 | / | -1 | 1 | -2 | -1 | / | / | /
SMILES | DAX1 inh-1 | hcDAF12 agonist | hgDAF12 agonist | DAX1 inh-2 | ssDAF-12 act | Wee1 degr inh | LXRb hcDAF ctr | hcDAF12 conf
O=C(Nc1ncc(Cc2ccc(SC(F)F)cc2)s1)c1ccccc1 | 1 | 1 | 2 | -1 | -1 | 3 | / | /
COc1ccccc1/C=N/N(C(C)=O)c1nc(-c2ccc(F)cc2)cs1 | 3 | 7.2* | 9 | 1 | 1.2* | 1 | 1 | 11*
CCCCNC(=O)OCCCN1CCC2(CCC(c3ccccc3)CC2)C1 (centres undefined) | / | 0 | 8 | 1 | -1 | / | / | /
COc1ccccc1C(=O)Nc1nnc(-c2ccccc2)s1 | 1 | 6.8* | 9 | 0 | 1.2* | / | 0 | 8.5*
CCCCC(=O)N(C)c1c(CC)nc2c(OCC(=O)C(C)(C)C)cccn12 | / | -1 | 2 | 0 | -1 | / | / | /
COc1ccccc1C(=O)Nc1ccc(N2CCCCC2)cc1 | 3 | 13* | 11* | 3 | 2.7* | 3 | 1 | 14*
Cc1ccc(N(CC(=O)Nc2ccccc2-c2ccccc2)S(=O)(=O)c2ccccc2)c(C)c1 | 0 | 6.6* | 2 | 0 | -2 | -1 | 0 | 2
C=CCN1C(=O)C(=O)N(Cc2nc3ccccc3s2)C1=O | 3 | 9.6* | 6 | 1 | 1.2* | / | 1 | 9.7*
CC1(C)CC(=O)C2=C(C1)OC1=C(C(=O)CC(C)(C)C1)C2c1cc([N+](=O)[O-])cc([N+](=O)[O-])c1O | 0 | -1 | 2 | 1 | -1 | -4 | / | /
Cc1ccc(C2=Nc3ccccc3N=C(C(Cl)Cl)C2)cc1 | -1 | 17* | 19* | 3.8* | 2.8* | 5 | 1 | 9.9*
CC(=O)/C=C(/C)NC(Cc1c[nH]c2ccccc12)C(=O)O (centres undefined) | 0 | 2 | 3 | 1 | 0 | 1 | / | /
O=C(CN1CCOCC1)N1CCOCC1 | 1 | 0 | 1 | 0 | -2 | / | / | /
